According to PubChem BioAssay (NCI):
The panel holds about 79,000 compounds, 15% with a hit somewhere; the sample as a whole holds those more often. The source made the active and inactive calls. No stated cut-off is given here; in the data, active means growth inhibition above about 70%; inactive means the rest.

Key:
[1] = NCI Yeast Anticancer Drug Screen. Data for the rad50 strain (AID 155);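 further: 0% = growth of vehicle-only cultures of the same strain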; settings: S. cerevisiae rad50 strain growth inhibition; at 50.0 µM; hits give high values
Outline: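 DNA repair mutant yeast, compound exposure, growth read-out; inhibition is taken relative to vehicle.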

[2] = NCI Yeast Anticancer Drug Screen. Data for the mec2-1 strain (AID 157); settings: S. cerevisiae mec2-1 strain, at 50.0 µM, hits give high values
Outline: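 Readout is yeast growth inhibition, normalised to vehicle-treated controls, in the mec2-1 strain exposed to compound.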

[3] = NCI Yeast Anticancer Drug Screen. Data for the sgs1 mgt1 strain (AID 161);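 further: 0% = growth of cultures given vehicle only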; settings: S. cerevisiae sgs1 mgt1 strain, at 50.0 µM, hits give high values
Outline: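 Yeast cells carrying a defined DNA-repair defect were exposed to test compounds. Growth inhibition was measured relative to vehicle-treated controls.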

[4] = NCI Yeast Anticancer Drug Screen. Data for the cln2 rad14 strain (AID 165);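 further: 0% = growth equal to vehicle treated cultures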; settings: S. cerevisiae cln2 rad14 strain, at 50.0 µM, hits give high values
Outline: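 Relative to vehicle controls, growth inhibition of compound-treated cln2 rad14 yeast was recorded.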

[5] = NCI Yeast Anticancer Drug Screen. Data for the bub3 strain (AID 167); settings: S. cerevisiae bub3 mutant strain, at 50.0 µM, hits give high values
Outline: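 In this screen, a yeast mutant lacking normal mitotic checkpoint function is challenged with compound. Relative growth versus vehicle gives the inhibition value.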

[6] = NCI Yeast Anticancer Drug Screen. Data for the mlh1 rad18 strain (AID 175); settings: S. cerevisiae mlh1 rad18 strain growth inhibition; at 50.0 µM; hits give high values
Outline: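 Test agents were incubated with a yeast strain of defined genotype (DNA damage repair defect). Inhibition of growth was derived by comparison with vehicle-exposed cultures.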

Measured: growth inhibition

CCCCCOP(=O)(Cc1ccc(Cl)cc1)OCCCCC
active: [1] 99.6% | [2] 99.7% | [3] 99.5% | [4] 99.5% | [5] 99.4% | [6] 99.5%

NC(CCCCCCCCCCP(=O)(O)O)C(=O)O (stereo unspecified)
inactive: [1] -39.6% | [2] -41.5% | [3] -76.4% | [4] -12.1% | [5] -19.6% | [6] -18.6%

O=c1[nH]c2c(Br)cccc2c2ccccc12
inactive: [1] 43.1% | [2] 3.85% | [3] 11.8% | [4] -30.9% | [5] -14.5% | [6] 17.5%

CC(=O)[CH-]C(=O)c1ccccc1.CC(=O)[CH-]C(=O)c1ccccc1.CC(C)CCCC(C)[C@H]1CCC2[C@@H]3CC=C4C[C@@H]([O-])CC[C@]4(C)C3CC[C@@]21C.CC[O-].[Ti+4] (stereo partly specified)
inactive: [1] 11.2% | [2] 0.05% | [3] 10.2% | [4] -33.9% | [5] 23.2% | [6] 3.85%

CC(C)(C)OC(=O)NN(CC(=O)OCc1ccccc1)N=O
inactive: [1] 5.35% | [2] -2.15% | [3] 2.9% | [4] -42.5% | [5] 10.2% | [6] -7.6%

O=C(O)COc1c(Cl)cc(Cl)cc1Cl
inactive: [1] -34.7% | [2] -37% | [3] -29.6% | [4] -15.4% | [5] -39.9% | [6] -31.6%

CC(C)CC(C)N=C1CC2CCC1(C)C2(C)C (stereo unspecified)
inactive: [1] -32.3% | [2] -24.6% | [3] -3.35% | [4] -14.2% | [5] -7.15% | [6] -7.05%

Cn1ncc2c(=O)[nH]c(NCCO)nc21
inactive: [1] 3.3% | [2] 1.25% | [3] 0.9% | [4] -16.9% | [5] 8.7% | [6] 0.4%

O=C1C2=C(c3ccccc31)C(c1ccccc1Cl)N1C(=O)CSC1=N2 (stereo unspecified)
inactive: [1] 67.9% | [2] 50.2% | [3] 53.5% | [4] 48.6% | [5] 53.8% | [6] 60%

O=C(Nc1cccc2ccccc12)c1ccco1
inactive: [1] 14.8% | [2] 16.5% | [3] 8.6% | [4] 3.8% | [5] 1.65% | [6] 7.9%

COC(=O)C1=C(C(=O)OC)P2(C)(C)OC(c3ccccc3)CN2C1(c1ccccc1)c1ccccc1 (stereo unspecified)
inactive: [1] 18% | [2] 9.15% | [3] -2.4% | [4] -80% | [5] 0.3% | [6] 40.9%

CC1=C(\C=C/C(C)=C/C=C/C(C)=C/C=N/NC(=O)c2cccnc2)C(C)(C)CCC1
inactive: [1] 2.4% | [2] -7.4% | [3] 33.5% | [4] 41.6% | [5] 30% | [6] 27.6%

Cc1cccn(C)c1=O
inactive: [1] -5% | [2] 1.9% | [3] 2.15% | [4] 2.15% | [5] 0.4% | [6] 3.05%

O=C(c1ccccc1O)N1CCCCC1
inactive: [1] 32.1% | [2] 25.2% | [3] 12.5% | [4] 13.9% | [5] 16.6% | [6] 11.3%

CCc1nc(N)nc(C(=O)NCCNC(=O)c2nc(N)nc(CC)c2C)c1C
inactive: [1] -38.1% | [2] -14.2% | [3] -11.6% | [4] -16.7% | [5] -13.4% | [6] -45.5%

O=C(c1ccccc1)c1oc(CO)cc(=O)c1O
inactive: [1] -1% | [2] -12% | [3] -4.35% | [4] -48.1% | [5] -3.9% | [6] -16.1%

O=C(O)CNS(=O)(=O)c1ccccc1
inactive: [1] -43.5% | [2] -7.7% | [3] -23.1% | [4] -24.6% | [5] -0.8% | [6] 6%

Cc1cc(C[C@H]2O[C@@H]3OC(C)(C)O[C@@H]3[C@H]3OC(C)(C)O[C@H]32)c2ccccc2n1
inactive: [1] -4.6% | [2] 12% | [3] 19.9% | [4] -4.2% | [5] 9.1% | [6] 17.6%

Cc1nc(/N=C(/N)N(C)C)[nH]c(=O)c1C
inactive: [1] 1.7% | [2] -27.6% | [3] -11.6% | [4] 3.7% | [5] 4.05% | [6] 19.9%

O=C1c2ccccc2C(=O)N1C/C(Cl)=C/Cl
inactive: [1] -21.9% | [2] -6.5% | [3] -11.4% | [4] -3.65% | [5] 8.75% | [6] -22.6%

O=C(O)c1ccccc1C(=O)c1ccc(F)c2ccccc12
inactive: [1] 11% | [2] 26.9% | [3] 18.6% | [4] 21.1% | [5] 3.75% | [6] 10.7%

O=C(/C=C/c1ccc(Cl)c(Cl)c1)c1ccccc1
inactive: [1] -7.1% | [2] -52.9% | [3] -7.9% | [4] -16.9% | [5] 35% | [6] -59.4%

CCOC(=O)N1CCN(P(=O)(Nc2ccc3nc(NC(=O)OC)[nH]c3c2)Oc2ccccc2)CC1 (stereo unspecified)
inactive: [1] -38.5% | [2] -6.9% | [3] 0.55% | [4] -9.4% | [5] -9.65% | [6] -37.1%

COc1cccc(C(c2cc3c(cc2O)OCO3)N2CCOCC2)c1O (stereo unspecified)
inactive: [1] 15.9% | [2] 30.6% | [3] 51.4% | [4] 8.7% | [5] 1.35%
active: [6] 77.4%

CNS(=O)(=O)c1ccc(Cl)cc1
inactive: [1] 29.9% | [2] 11.7% | [3] 13.9% | [4] 13.3% | [5] 5.9% | [6] 20.1%

CCCC(C(=O)O)C(O)(CC(=O)O)C(=O)O (stereo unspecified)
inactive: [1] 18.6% | [2] -14.6% | [3] 11.4% | [4] -32.1% | [5] 7.85% | [6] -20.6%

N#CC(C#N)C1c2ccccc2Oc2ccccc21
inactive: [1] 7.1% | [2] -8.55% | [3] -4.05% | [4] -11.6% | [5] -4.95% | [6] -14.3%

O=c1cc(-c2ccc3ccccc3n2)oc2ccccc12
inactive: [1] -16.4% | [2] 2.5% | [3] 3.7% | [4] 28.3% | [5] -1.95% | [6] -4.2%

NC(CCCCC(=O)O)C(=O)O (stereo unspecified)
inactive: [1] -30.1% | [2] -22.3% | [3] -12.9% | [4] -38.2% | [5] -11.2% | [6] 0.15%

C=C(CCCC(C)OC(=O)NC(C)c1cccc2ccccc12)[Si](C)(C)C (stereo unspecified)
inactive: [1] -41.7% | [2] -20.1% | [3] -19.6% | [4] -6.6% | [5] 8.3% | [6] -26.4%

Cc1c(Cl)ccc2nc3ccccc3nc12
inactive: [1] 32.4% | [2] 18.8% | [3] 12.7% | [4] -4.85% | [5] 61.6% | [6] 34.5%

Cc1cc(=O)n2c(cc3cccccc32)n1
inactive: [1] 14.6% | [2] -1.3% | [3] -13.4% | [4] -23.4% | [5] -23.4% | [6] 4.65%

Clc1ccc(SCc2csc(-c3ccc(Cl)cc3)n2)cc1
inactive: [1] -27.5% | [2] -41.8% | [3] -19.1% | [4] -27.8% | [5] -6.8% | [6] -29.8%

Cc1cc(=O)c2c([nH]1)c1c(c3[nH]c(C)cc(=O)c32)Oc2ccccc2O1
inactive: [1] 65.2% | [2] 5% | [3] -2.95% | [4] -10.6% | [5] -5.55% | [6] 27.9%

CC(C)=CCCC(C)C=O (stereo unspecified)
inactive: [1] -11.6% | [2] -41.2% | [3] -19.4% | [4] 4% | [5] -20.1% | [6] 1.3%

COCC(N=CN1CCCc2ccccc2[C@@H]1CCCCl)C(C)(C)C (stereo partly specified)
inactive: [1] -6.6% | [2] 10.1% | [3] 25.9% | [4] 19.7% | [5] 19.9% | [6] 13.1%

COc1ccc(/C(Cl)=C(\C=O)c2ccc(Cl)c(Cl)c2)cc1OC
inactive: [1] 28.1% | [2] 11.2% | [3] 27.5% | [4] -34.6% | [5] 0.7% | [6] 43.1%

O=C1c2ccccc2C(=O)N1OCc1csc(-c2ccccc2)n1
inactive: [1] 5.5% | [2] 6.25% | [3] -4.2% | [4] 5.25% | [5] 0.95% | [6] 27.4%

O=C1c2ccccc2C(=O)c2[nH]ncc21
inactive: [1] 18.4% | [2] 13.8% | [3] -3.25% | [4] -61.6% | [5] 10.1% | [6] -1.8%

COc1ccc(C(=O)N2CCCCC2)cc1
inactive: [1] -31.1% | [2] -15.8% | [3] -3.8% | [4] -26.6% | [5] -0.9% | [6] -12.2%

CCC(CO)Nc1nc2c(c(=O)n(C)c(=O)n2C)n1CCO (stereo unspecified)
inactive: [1] -21.9% | [2] -1.9% | [3] 1% | [4] 8.15% | [5] -14.7% | [6] -4.75%
